Key:
Assay in all cases: DAPPL (digital affinity profiling via proximity ligation, sequencing); 10 mM Tris-HCl pH 7.5, 50 mM NaCl, 1 mM DTT, 4% glycerol, room temperature, 30 min; GST-TFs on glutathione beads, 16-mer random dsDNA library, 0.1% formaldehyde crosslink after washing; high values mean tight binding
FLI1 = target: T1, FLI1 (Homo sapiens, UniProt Q01543 1-452); conditions: protein: recombinant; tags: N-terminal GST; dsDNA, one strand shown
T1 sequence: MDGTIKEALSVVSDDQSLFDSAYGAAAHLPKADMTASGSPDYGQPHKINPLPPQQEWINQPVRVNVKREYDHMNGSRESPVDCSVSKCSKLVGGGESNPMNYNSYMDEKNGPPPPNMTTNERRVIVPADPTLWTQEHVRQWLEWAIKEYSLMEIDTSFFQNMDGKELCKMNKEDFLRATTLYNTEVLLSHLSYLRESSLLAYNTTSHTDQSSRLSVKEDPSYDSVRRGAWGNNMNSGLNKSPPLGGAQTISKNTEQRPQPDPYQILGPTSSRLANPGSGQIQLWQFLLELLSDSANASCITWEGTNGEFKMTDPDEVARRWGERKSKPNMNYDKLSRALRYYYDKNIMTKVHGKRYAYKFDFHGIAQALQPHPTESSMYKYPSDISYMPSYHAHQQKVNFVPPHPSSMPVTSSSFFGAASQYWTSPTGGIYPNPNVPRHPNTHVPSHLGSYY
In short: (§1)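 The binding signal reported is, for every hexamer, its read frequency for a factor over its read frequency for the tag-only sample. Reads came from pools of yeast-expressed, GST-fused human transcription factors on glutathione beads, barcoded with DNA and mixed with that sample, which were incubated with 200 nmole of a random double-stranded 16-mer DNA library in Tris/NaCl/DTT/glycerol buffer at room temperature for 30 min. After washing, the pools were crosslinked with 0.1% formaldehyde, proximity-ligated with BsaI/T4 ligase for 1 h at 37 °C, PCR-amplified and sequenced on an Illumina NextSeq500.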

ELK1 = target: T2, ELK1 (Homo sapiens, UniProt P19419 1-428); conditions: protein: recombinant; tags: N-terminal GST; dsDNA, one strand shown
T2 sequence: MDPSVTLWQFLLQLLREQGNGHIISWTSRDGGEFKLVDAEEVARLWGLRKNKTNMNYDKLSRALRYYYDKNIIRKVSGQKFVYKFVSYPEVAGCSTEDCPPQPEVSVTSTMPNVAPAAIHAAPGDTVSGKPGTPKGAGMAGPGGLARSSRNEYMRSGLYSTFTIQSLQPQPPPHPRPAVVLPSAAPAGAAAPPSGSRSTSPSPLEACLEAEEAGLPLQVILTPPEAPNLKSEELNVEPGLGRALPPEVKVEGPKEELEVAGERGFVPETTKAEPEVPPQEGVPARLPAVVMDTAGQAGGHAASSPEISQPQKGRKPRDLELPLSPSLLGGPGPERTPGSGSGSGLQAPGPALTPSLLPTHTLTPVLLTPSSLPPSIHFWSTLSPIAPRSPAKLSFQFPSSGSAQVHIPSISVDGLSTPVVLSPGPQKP
In short: as §1

GABPA = target: T3, GABPA (Homo sapiens, UniProt Q06546 1-454); conditions: protein: recombinant; tags: N-terminal GST; dsDNA, one strand shown
T3 sequence: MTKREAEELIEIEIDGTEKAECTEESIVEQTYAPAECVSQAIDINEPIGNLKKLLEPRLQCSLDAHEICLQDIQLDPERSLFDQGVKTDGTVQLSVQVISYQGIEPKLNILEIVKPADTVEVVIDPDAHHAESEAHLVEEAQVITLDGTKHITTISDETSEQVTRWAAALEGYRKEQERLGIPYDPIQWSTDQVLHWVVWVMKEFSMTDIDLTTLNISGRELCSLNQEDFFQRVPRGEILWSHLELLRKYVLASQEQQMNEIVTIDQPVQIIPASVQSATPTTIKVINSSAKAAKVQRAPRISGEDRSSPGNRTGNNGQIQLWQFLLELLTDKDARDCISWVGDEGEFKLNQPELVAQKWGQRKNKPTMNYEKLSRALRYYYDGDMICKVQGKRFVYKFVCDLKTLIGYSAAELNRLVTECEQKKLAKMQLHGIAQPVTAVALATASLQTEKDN
In short: as §1

ERG = target: T4, ERG (Homo sapiens, UniProt P11308 1-479); conditions: protein: recombinant; tags: N-terminal GST; dsDNA, one strand shown
T4 sequence: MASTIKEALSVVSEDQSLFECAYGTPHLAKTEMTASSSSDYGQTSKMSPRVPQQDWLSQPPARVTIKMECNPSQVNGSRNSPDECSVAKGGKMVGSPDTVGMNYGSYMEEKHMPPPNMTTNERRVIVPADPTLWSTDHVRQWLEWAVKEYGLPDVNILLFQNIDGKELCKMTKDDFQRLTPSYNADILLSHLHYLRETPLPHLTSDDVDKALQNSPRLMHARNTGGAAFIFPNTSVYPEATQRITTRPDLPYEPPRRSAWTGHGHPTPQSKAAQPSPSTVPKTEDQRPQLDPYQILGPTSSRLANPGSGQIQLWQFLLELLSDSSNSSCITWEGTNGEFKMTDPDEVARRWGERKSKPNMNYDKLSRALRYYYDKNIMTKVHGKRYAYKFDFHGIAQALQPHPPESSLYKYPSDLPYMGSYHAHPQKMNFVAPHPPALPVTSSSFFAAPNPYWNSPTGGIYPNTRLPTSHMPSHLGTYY
In short: as §1

ELF1 = ELF1 (Homo sapiens, UniProt P32519 1-619); conditions: protein: recombinant; tags: N-terminal GST; dsDNA, one strand shown
In short: as §1

EHF = target: T5, EHF (Homo sapiens, UniProt Q9NZC4 1-300); conditions: protein: recombinant; tags: N-terminal GST; dsDNA, one strand shown
T5 sequence: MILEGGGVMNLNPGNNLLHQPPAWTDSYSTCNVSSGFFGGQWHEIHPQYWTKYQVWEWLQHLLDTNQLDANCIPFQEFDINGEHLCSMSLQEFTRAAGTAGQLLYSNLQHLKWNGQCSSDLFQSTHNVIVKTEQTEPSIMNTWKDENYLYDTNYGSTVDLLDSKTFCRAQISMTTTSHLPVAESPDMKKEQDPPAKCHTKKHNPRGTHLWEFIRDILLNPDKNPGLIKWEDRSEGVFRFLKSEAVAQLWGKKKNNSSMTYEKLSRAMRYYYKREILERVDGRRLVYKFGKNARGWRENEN
In short: as §1

SPI1 = SPI1 (Homo sapiens, UniProt P17947 1-270); conditions: protein: recombinant; tags: N-terminal GST; dsDNA, one strand shown
In short: as §1

SPIB = SPIB (Homo sapiens, UniProt Q01892 1-262); conditions: protein: recombinant; tags: N-terminal GST; dsDNA, one strand shown
In short: as §1

ELK3 = target: T6, ELK3 (Homo sapiens, UniProt P41970 1-407); conditions: protein: recombinant; tags: N-terminal GST; dsDNA, one strand shown
T6 sequence: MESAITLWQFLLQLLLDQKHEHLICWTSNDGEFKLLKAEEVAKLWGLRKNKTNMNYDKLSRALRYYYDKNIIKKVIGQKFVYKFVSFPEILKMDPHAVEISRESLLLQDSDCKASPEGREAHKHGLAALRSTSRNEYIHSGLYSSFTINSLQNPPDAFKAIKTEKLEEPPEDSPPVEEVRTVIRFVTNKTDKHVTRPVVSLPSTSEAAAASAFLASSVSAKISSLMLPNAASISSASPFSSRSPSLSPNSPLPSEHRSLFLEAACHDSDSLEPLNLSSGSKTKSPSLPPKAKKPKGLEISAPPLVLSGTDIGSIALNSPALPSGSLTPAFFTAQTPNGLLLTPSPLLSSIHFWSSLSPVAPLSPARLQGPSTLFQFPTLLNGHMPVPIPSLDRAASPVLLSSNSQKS
In short: as §1

FEV = target: T7, FEV (Homo sapiens, UniProt Q99581 1-238); conditions: protein: recombinant; tags: N-terminal GST; dsDNA, one strand shown
T7 sequence: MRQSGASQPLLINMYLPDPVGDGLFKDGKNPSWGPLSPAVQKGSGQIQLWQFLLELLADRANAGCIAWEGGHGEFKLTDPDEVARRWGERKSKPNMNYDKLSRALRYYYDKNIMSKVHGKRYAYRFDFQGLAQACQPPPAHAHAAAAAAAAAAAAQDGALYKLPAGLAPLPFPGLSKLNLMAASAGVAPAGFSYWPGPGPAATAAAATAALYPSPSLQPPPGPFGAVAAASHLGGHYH
In short: as §1

ETV5 = ETV5 (Homo sapiens, UniProt P41161 1-510); conditions: protein: recombinant; tags: N-terminal GST; dsDNA, one strand shown
In short: as §1

HSF1 = HSF1 (Homo sapiens, UniProt Q00613 1-529); conditions: protein: recombinant; tags: N-terminal GST; chain copies: 3; dsDNA, one strand shown
In short: as §1

ELF4 = ELF4 (Homo sapiens, UniProt Q99607 1-663); conditions: protein: recombinant; tags: N-terminal GST; dsDNA, one strand shown
In short: as §1

ELK4 = target: T8, ELK4 (Homo sapiens, UniProt P28324-2 1-405); conditions: protein: recombinant; tags: N-terminal GST; dsDNA, one strand shown
T8 sequence: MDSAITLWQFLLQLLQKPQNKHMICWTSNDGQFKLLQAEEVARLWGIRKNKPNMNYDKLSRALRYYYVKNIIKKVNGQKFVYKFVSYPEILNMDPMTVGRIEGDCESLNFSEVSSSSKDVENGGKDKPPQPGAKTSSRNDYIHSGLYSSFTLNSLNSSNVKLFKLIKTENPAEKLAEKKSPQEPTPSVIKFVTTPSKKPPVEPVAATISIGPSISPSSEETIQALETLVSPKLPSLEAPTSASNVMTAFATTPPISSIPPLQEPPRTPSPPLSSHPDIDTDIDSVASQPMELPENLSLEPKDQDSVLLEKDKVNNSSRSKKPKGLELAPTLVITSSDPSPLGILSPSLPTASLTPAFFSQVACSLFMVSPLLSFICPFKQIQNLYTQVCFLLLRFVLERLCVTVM
In short: as §1

ETV2 = target: T9, ETV2 (Homo sapiens, UniProt O00321 1-342); conditions: protein: recombinant; tags: N-terminal GST; dsDNA, one strand shown
T9 sequence: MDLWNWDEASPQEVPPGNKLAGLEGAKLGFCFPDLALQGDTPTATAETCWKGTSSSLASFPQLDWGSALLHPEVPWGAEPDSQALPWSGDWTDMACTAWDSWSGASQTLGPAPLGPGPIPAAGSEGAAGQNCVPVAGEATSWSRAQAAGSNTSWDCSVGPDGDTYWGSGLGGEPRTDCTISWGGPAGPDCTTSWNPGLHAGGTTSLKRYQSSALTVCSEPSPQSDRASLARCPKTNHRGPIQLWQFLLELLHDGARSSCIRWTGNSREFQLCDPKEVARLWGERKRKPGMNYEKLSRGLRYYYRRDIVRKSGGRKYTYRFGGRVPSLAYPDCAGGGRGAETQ
In short: as §1

ELF3 = target: T10, ELF3 (Homo sapiens, UniProt P78545 1-371); conditions: protein: recombinant; tags: N-terminal GST; dsDNA, one strand shown
T10 sequence: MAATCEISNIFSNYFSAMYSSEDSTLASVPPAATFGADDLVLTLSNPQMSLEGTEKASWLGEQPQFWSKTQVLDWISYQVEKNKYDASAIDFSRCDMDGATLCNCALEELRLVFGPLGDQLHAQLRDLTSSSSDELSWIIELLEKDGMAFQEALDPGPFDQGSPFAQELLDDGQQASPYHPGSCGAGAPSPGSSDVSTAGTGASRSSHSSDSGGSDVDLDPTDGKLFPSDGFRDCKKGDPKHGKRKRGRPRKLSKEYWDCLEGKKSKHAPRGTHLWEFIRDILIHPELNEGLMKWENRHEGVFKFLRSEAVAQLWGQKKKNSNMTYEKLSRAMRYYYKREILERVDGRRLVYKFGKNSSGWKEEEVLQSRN
In short: as §1

CRX = CRX (Homo sapiens, UniProt O43186 1-299); conditions: protein: recombinant; tags: N-terminal GST; dsDNA, one strand shown
In short: as §1

ETV1 = ETV1 (Homo sapiens, UniProt P50549 1-477); conditions: protein: recombinant; tags: N-terminal GST; dsDNA, one strand shown
In short: as §1

Sequence of SPIB (Q01892 whole entry): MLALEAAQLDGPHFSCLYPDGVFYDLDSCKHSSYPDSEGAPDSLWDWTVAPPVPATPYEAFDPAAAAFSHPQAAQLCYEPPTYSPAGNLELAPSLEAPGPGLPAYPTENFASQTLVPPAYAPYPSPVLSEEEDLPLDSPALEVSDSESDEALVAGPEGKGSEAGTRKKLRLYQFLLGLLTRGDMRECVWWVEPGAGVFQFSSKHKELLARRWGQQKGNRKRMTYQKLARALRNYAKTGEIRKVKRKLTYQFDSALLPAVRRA
Sequence of ELF1 (P32519 whole entry): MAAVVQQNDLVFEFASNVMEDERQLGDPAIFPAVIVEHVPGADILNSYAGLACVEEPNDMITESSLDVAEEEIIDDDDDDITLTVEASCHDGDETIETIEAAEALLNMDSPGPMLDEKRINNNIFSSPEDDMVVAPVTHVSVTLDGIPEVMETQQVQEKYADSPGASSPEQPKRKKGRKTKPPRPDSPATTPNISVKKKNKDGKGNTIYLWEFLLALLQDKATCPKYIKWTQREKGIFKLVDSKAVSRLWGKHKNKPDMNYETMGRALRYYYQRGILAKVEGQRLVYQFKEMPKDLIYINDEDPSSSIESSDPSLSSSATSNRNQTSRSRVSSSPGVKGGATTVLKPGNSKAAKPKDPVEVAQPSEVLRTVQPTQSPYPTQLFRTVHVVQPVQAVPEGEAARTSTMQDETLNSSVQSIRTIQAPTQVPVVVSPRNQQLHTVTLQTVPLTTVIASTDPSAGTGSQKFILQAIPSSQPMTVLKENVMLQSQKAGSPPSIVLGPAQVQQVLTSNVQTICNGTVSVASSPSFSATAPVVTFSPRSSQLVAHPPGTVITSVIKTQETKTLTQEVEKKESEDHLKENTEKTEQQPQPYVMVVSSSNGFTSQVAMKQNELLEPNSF
Sequence of HSF1 (Q00613 whole entry): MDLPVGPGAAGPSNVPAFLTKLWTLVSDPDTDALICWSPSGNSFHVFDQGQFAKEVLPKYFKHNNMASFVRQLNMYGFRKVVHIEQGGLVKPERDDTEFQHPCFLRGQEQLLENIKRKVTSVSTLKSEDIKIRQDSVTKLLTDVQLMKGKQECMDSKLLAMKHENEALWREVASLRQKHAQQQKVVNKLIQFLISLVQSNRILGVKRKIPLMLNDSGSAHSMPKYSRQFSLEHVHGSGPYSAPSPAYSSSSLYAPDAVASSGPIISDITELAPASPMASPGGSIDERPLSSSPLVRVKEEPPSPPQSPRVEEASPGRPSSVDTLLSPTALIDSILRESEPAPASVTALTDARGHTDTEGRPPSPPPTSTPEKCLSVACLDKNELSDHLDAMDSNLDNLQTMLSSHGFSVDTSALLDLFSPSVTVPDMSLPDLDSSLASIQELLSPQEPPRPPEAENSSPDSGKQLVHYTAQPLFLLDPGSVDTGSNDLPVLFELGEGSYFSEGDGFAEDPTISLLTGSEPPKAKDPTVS
Sequence of ETV1 (P50549 whole entry): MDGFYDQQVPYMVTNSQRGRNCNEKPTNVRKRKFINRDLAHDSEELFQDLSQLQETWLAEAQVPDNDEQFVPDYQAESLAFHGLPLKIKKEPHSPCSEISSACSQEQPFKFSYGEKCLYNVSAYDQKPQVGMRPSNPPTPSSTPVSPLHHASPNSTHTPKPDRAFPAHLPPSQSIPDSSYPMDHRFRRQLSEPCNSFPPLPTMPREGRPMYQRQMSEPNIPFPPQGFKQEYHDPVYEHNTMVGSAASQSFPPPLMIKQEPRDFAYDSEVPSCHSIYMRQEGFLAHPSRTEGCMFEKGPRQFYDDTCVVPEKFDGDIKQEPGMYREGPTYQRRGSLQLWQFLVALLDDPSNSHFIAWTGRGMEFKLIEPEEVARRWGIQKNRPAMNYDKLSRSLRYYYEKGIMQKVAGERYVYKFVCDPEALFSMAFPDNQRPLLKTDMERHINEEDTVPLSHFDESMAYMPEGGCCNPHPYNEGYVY
Sequence of ETV5 (P41161 whole entry): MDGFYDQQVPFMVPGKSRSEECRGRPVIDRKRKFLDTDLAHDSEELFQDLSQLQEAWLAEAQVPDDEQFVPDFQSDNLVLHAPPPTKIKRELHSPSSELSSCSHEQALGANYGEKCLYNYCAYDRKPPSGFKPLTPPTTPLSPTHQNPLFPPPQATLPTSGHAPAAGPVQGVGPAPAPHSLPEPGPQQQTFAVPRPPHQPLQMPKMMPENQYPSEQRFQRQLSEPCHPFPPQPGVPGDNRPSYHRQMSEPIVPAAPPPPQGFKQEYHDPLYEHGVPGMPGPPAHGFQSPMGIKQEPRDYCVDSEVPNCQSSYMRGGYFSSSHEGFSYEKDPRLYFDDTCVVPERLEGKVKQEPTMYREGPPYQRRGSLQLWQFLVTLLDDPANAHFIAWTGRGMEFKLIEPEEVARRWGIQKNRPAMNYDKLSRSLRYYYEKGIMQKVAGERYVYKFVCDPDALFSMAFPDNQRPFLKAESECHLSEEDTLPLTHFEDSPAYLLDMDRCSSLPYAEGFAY
Sequence of ELF4 (Q99607 whole entry): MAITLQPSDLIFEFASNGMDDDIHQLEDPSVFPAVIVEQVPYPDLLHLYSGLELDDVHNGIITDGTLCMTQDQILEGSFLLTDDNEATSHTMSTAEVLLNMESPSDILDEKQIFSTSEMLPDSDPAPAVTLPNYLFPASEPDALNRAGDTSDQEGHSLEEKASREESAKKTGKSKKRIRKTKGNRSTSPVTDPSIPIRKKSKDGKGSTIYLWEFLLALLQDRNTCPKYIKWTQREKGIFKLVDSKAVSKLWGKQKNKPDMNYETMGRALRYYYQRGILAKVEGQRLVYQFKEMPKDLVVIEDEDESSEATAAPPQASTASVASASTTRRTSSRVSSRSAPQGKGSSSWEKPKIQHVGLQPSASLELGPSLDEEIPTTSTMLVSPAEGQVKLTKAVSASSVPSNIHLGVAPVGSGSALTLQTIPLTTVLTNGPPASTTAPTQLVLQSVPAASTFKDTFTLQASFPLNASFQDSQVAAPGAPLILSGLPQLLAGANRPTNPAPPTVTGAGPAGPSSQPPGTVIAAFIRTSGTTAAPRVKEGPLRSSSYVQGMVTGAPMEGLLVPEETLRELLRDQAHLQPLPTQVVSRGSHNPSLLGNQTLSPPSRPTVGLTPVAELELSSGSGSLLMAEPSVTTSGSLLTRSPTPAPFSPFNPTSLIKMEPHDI
Sequence of CRX (O43186 whole entry): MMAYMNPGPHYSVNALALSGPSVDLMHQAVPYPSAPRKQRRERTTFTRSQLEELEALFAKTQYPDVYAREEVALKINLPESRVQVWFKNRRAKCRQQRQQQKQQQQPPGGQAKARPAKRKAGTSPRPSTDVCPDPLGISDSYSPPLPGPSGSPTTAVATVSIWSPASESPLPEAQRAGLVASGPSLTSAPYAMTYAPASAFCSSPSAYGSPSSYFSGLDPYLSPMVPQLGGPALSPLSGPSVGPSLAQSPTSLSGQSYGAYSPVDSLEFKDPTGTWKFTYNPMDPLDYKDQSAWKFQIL

Sequence: ACAAGC
- binding signal (FLI1): 1.1 fold enrichment (6-mer frequency, TF over GST control)
- binding signal (ELK1): 1.11 fold enrichment (6-mer frequency, TF over GST control)
- binding signal (GABPA): 1.09 fold enrichment (6-mer frequency, TF over GST control)
- binding signal (ERG): 1.08 fold enrichment (6-mer frequency, TF over GST control)
- binding signal (ELF1): 1.1 fold enrichment (6-mer frequency, TF over GST control)
- binding signal (EHF): 1.08 fold enrichment (6-mer frequency, TF over GST control)
- binding signal (SPI1): 1.04 fold enrichment (6-mer frequency, TF over GST control)
- binding signal (SPIB): 1.12 fold enrichment (6-mer frequency, TF over GST control)
- binding signal (ELK3): 1.16 fold enrichment (6-mer frequency, TF over GST control)
- binding signal (FEV): 1.09 fold enrichment (6-mer frequency, TF over GST control)
- binding signal (ETV5): 1.12 fold enrichment (6-mer frequency, TF over GST control)
- binding signal (HSF1): 1.01 fold enrichment (6-mer frequency, TF over GST control)
- binding signal (ELF4): 1.13 fold enrichment (6-mer frequency, TF over GST control)
- binding signal (ELK4): 1.12 fold enrichment (6-mer frequency, TF over GST control)
- binding signal (ETV2): 1.06 fold enrichment (6-mer frequency, TF over GST control)
- binding signal (ELF3): 1.07 fold enrichment (6-mer frequency, TF over GST control)
- binding signal (CRX): 1.07 fold enrichment (6-mer frequency, TF over GST control)
- binding signal (ETV1): 1.16 fold enrichment (6-mer frequency, TF over GST control)

From article PMC7862700, “An all-to-all approach to the identification of sequence-specific readers for epigenetic DNA modifications on cytosine”
